# Measurements reported in PubChem BioAssay.
# For part of these data: Measured potencies and affinities stand elsewhere. The list shows a part of the results. Results filed as inconclusive are left out. Calls of active or inactive are those of the source. Unless noted, the rule behind the calls is not given here.
# How the values were obtained:
# [1] = A549 cell cytotoxicity, dose response, cytotoxicity control, plate reader, cherry-pick, antagonist series (AID 743412);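 note: 0% = neutral control wells and -100% = positive control wells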
# [2] = Ring1 de-repression measured by qPCR – cell-based, mouse ESC, RT-qPCR, cherry-pick, esBAF inhibitor project, confirmation (AID 743176;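 active = Ring1 gene expression raised more than 2-fold over untreated cells in both replicates at either tested dose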;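 note: Ring1 transcript normalised to actin housekeeping signal by TaqMan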); settings: mouse ESC E14, Ring1 mRNA RT-qPCR fold change, stronger effect = higher value
# [3] = Fgf4 repression measured by qPCR – cell-based, mouse ESC, RT-qPCR, cherry-pick, esBAF inhibitor project, confirmation (AID 743177;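 active = Fgf4 expression under 0.8 fold of control in both repeat measurements at one or both tested doses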;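 note: Fgf4 transcript normalised to actin in duplex TaqMan qPCR; cells exposed to compound for 24 h before lysis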); settings: mouse ESC E14, Fgf4 mRNA qPCR fold change, stronger effect = lower value
# [4] = Bmi1 mRNA increase in mouse ESCs – cell-based, RT-qPCR, mouse ESC, single point, cherry-pick, confirmation (AID 743180;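 active = Bmi1 expression fold change above 6 at either tested concentration, seen in replicate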;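 note: higher fold means more Bmi1 de-repression and stronger esBAF inhibition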); settings: mouse ESC E14, Bmi1 mRNA qPCR fold, stronger effect = higher value
# [5] = viability loss in A549 cells – cell-based, plate reader, single point, cherry-pick, cytotoxicity control (AID 743188); settings: at 25 µM
# [6] = viability loss in HepG2 cells – cell-based, plate reader, single point, cherry-pick, cytotoxicity control (AID 743189; in the data active = activity change below about -50%); settings: at 25 µM, stronger effect = lower value
# [7] = viability loss in HEK293 cells – cell-based, plate reader, single point, cherry-pick, cytotoxicity control (AID 743190; in the data active = activity change below about -38%, passing the limit was not always enough); settings: at 25 µM
compound,measurement,setting,value
COc1ccccc1CCn1cnc(-c2ccccc2OC)c1C(C)C,outcome,[1],inactive
O=C(NC1(Cc2ccccc2)CCN(Cc2ccc(-c3ccccc3)cc2)C1=O)c1ccccc1 (stereo not drawn),outcome,[1],inactive
Cc1ccc(-c2nc(COC(=O)c3c(C)noc3C)cs2)cc1,fold change,"[2]; Ring1 fold increase, at 7 µM",1.44
same,fold change,[2]; at 33 µM,1.18 (inactive)
same,Fgf4 expression fold change,"[3]; Fgf4 expression, at 7 µM",1.15
same,Fgf4 expression fold change,[3]; at 33 µM,1.07 (inactive)
same,fold change,"[4]; Bmi1 de-repression, at 7 µM",1.56
same,fold change,[4]; at 33 µM,1.73 (inactive)
same,cell viability change % (negative = cytotoxic),[5],-1.11% (inactive)
same,"activity change, negative = inhibition",[6],-41.9% (inactive)
same,"activity change, negative = inhibition",[7],-15.3% (inactive)
O=C(c1cc(-c2ccc(Cl)cc2)on1)N1CCN(c2ccccc2)CC1,fold change,"[2]; Ring1 fold increase, at 7 µM",1.25
same,fold change,[2]; at 33 µM,1.06 (inactive)
same,Fgf4 expression fold change,"[3]; Fgf4 expression, at 7 µM",1.02
same,Fgf4 expression fold change,[3]; at 33 µM,0.994 (inactive)
same,fold change,"[4]; Bmi1 de-repression, at 7 µM",1.17
same,fold change,[4]; at 33 µM,1.27 (inactive)
same,cell viability change % (negative = cytotoxic),[5],-16.6% (inactive)
same,"activity change, negative = inhibition",[6],9.34% (inactive)
same,"activity change, negative = inhibition",[7],-19.5% (inactive)
O=C(Nc1nc(-c2ccc(S(=O)(=O)N3CCOCC3)cc2)cs1)c1ccccc1,outcome,[1],inactive
COc1ccc(N=Cc2c(O)[nH]c3ccccc23)cc1OC,fold change,"[2]; Ring1 fold increase, at 7 µM",1.32
same,fold change,[2]; at 33 µM,1.03 (inactive)
same,Fgf4 expression fold change,"[3]; Fgf4 expression, at 7 µM",1.1
same,Fgf4 expression fold change,[3]; at 33 µM,1.2 (inactive)
same,fold change,"[4]; Bmi1 de-repression, at 7 µM",1.45
same,fold change,[4]; at 33 µM,2 (inactive)
same,cell viability change % (negative = cytotoxic),[5],0.475% (inactive)
same,"activity change, negative = inhibition",[6],24% (inactive)
same,"activity change, negative = inhibition",[7],-17.2% (inactive)
C[C@@H]1CN([C@H](C)CO)C(=O)CCCn2nncc2CO[C@H]1CN(C)C(=O)Nc1cccc2ccccc12,outcome,[1],inactive
Cc1ccc(-c2csc(Nc3ccccn3)n2)cc1,outcome,[1],inactive
Cc1csc(NC(=O)c2cnc3ccccc3n2)n1,outcome,[1],inactive
COc1ccc(Nc2ccc3ccccc3c2)cc1,fold change,"[2]; Ring1 fold increase, at 7 µM",1.4
same,fold change,[2]; at 33 µM,1.14 (inactive)
same,fold change,"[4]; Bmi1 de-repression, at 7 µM",1.37
same,fold change,[4]; at 33 µM,2.11 (inactive)
same,cell viability change % (negative = cytotoxic),[5],-5.46% (inactive)
same,"activity change, negative = inhibition",[6],10% (inactive)
same,"activity change, negative = inhibition",[7],-0.0365% (inactive)
Cc1cc(Cl)nc(NC(=O)Nc2cccc(Cl)c2)n1,fold change,"[2]; Ring1 fold increase, at 7 µM",1.34
same,fold change,[2]; at 33 µM,1.28 (inactive)
same,Fgf4 expression fold change,"[3]; Fgf4 expression, at 7 µM",0.987
same,Fgf4 expression fold change,[3]; at 33 µM,1.08 (inactive)
same,fold change,"[4]; Bmi1 de-repression, at 7 µM",1.61
same,fold change,[4]; at 33 µM,1.24 (inactive)
same,cell viability change % (negative = cytotoxic),[5],-1.39% (inactive)
same,"activity change, negative = inhibition",[6],-22.4% (inactive)
same,"activity change, negative = inhibition",[7],1.81% (inactive)
Clc1cccc(Cl)c1Cn1nnc(-c2cccs2)n1,fold change,"[2]; Ring1 fold increase, at 7 µM",1.24
same,fold change,[2]; at 33 µM,0.998 (inactive)
same,Fgf4 expression fold change,"[3]; Fgf4 expression, at 7 µM",1.02
same,Fgf4 expression fold change,[3]; at 33 µM,0.892 (inactive)
same,fold change,"[4]; Bmi1 de-repression, at 7 µM",1.24
same,fold change,[4]; at 33 µM,1.5 (inactive)
same,cell viability change % (negative = cytotoxic),[5],-14.2% (inactive)
same,"activity change, negative = inhibition",[6],-32% (inactive)
same,"activity change, negative = inhibition",[7],-18.7% (inactive)
CCc1c(C)sc(NC(=O)c2cccs2)c1C(N)=O,fold change,"[2]; Ring1 fold increase, at 7 µM",1.31
same,fold change,[2]; at 33 µM,0.944 (inactive)
same,Fgf4 expression fold change,"[3]; Fgf4 expression, at 7 µM",1.09
same,Fgf4 expression fold change,[3]; at 33 µM,1.11 (inactive)
same,fold change,"[4]; Bmi1 de-repression, at 7 µM",1.35
same,fold change,[4]; at 33 µM,1.67 (inactive)
same,cell viability change % (negative = cytotoxic),[5],-14% (inactive)
same,"activity change, negative = inhibition",[6],-29% (inactive)
same,"activity change, negative = inhibition",[7],-22.2% (inactive)
O=C(O)c1cccc(-c2noc(-c3cccc(Cl)c3)n2)c1,outcome,[1],inactive
CC(C)(C)NC(=O)Cn1nnc(-c2ccccc2Cl)n1,fold change,"[2]; Ring1 fold increase, at 7 µM",1.18
same,fold change,[2]; at 33 µM,1.12 (inactive)
same,Fgf4 expression fold change,"[3]; Fgf4 expression, at 7 µM",0.977
same,Fgf4 expression fold change,[3]; at 33 µM,0.933 (inactive)
same,fold change,"[4]; Bmi1 de-repression, at 7 µM",1.16
same,fold change,[4]; at 33 µM,1.15 (inactive)
same,cell viability change % (negative = cytotoxic),[5],-11.9% (inactive)
same,"activity change, negative = inhibition",[6],-3.1% (inactive)
same,"activity change, negative = inhibition",[7],-13.6% (inactive)
COC(=O)/C(=C1\Oc2ccc(C(C)(C)C)cc2S1)C(F)(F)F,fold change,"[2]; Ring1 fold increase, at 7 µM",1.4
same,fold change,[2]; at 33 µM,1.09 (inactive)
same,Fgf4 expression fold change,"[3]; Fgf4 expression, at 7 µM",1.06
same,Fgf4 expression fold change,[3]; at 33 µM,0.881 (inactive)
same,fold change,"[4]; Bmi1 de-repression, at 7 µM",1.51
same,fold change,[4]; at 33 µM,1.42 (inactive)
same,cell viability change % (negative = cytotoxic),[5],-9.79% (inactive)
same,"activity change, negative = inhibition",[6],-31.4% (inactive)
same,"activity change, negative = inhibition",[7],0.258% (inactive)
O=C(Nc1cccnc1Cl)c1cc(-c2ccccc2O)on1,fold change,"[2]; Ring1 fold increase, at 7 µM",1.22
same,fold change,[2]; at 33 µM,1 (inactive)
same,Fgf4 expression fold change,"[3]; Fgf4 expression, at 7 µM",1.2
same,Fgf4 expression fold change,[3]; at 33 µM,1.05 (inactive)
same,fold change,"[4]; Bmi1 de-repression, at 7 µM",1.07
same,fold change,[4]; at 33 µM,1.14 (inactive)
same,cell viability change % (negative = cytotoxic),[5],-9.75% (inactive)
same,"activity change, negative = inhibition",[6],-4.96% (inactive)
same,"activity change, negative = inhibition",[7],-13.7% (inactive)
Cc1cc(C)c(Cc2c(C)nc3c(C(=O)NCc4ccco4)cnn3c2C)c(C)c1,outcome,[1],inactive
Cc1ccc(-c2noc(-c3cccs3)n2)cc1,outcome,[1],inactive
O=C(c1ccc(Cl)cc1)c1cnc(Nc2ccccc2)s1,fold change,"[2]; Ring1 fold increase, at 7 µM",1.37
same,fold change,[2]; at 33 µM,1.43 (inactive)
same,Fgf4 expression fold change,"[3]; Fgf4 expression, at 7 µM",1.07
same,Fgf4 expression fold change,[3]; at 33 µM,0.927 (inactive)
same,fold change,"[4]; Bmi1 de-repression, at 7 µM",1.41
same,fold change,[4]; at 33 µM,1.36 (inactive)
same,cell viability change % (negative = cytotoxic),[5],-9.73% (inactive)
same,"activity change, negative = inhibition",[6],-14.8% (inactive)
same,"activity change, negative = inhibition",[7],-18.7% (inactive)
O=C(O)c1ccc(N/N=C/c2c[nH]c3ccccc23)cc1,outcome,[1],inactive
COc1ccc2nc(-c3ccc(F)cc3)sc2c1,outcome,[1],inactive
